# Results as given in PubChem BioAssay AID720540 (National Center for Advancing Translational Sciences (NCATS), 2013).
# The whole screen tested about 1,300 compounds, of which about 460 (35%) were called active. About 39% were inconclusive and are not listed. Calls come from the whole dose curve; as a rule, active = well fitted inhibition curve with a large enough effect; inconclusive = small, poorly fitted or top-dose-only effect; inactive = flat fitted curve, though single readings scatter. The list shows a part of the results.
# Target: Protein phosphatase EYA2 (Homo sapiens) (UniProt O00167)
# Sequence (O00167 whole entry, looked up): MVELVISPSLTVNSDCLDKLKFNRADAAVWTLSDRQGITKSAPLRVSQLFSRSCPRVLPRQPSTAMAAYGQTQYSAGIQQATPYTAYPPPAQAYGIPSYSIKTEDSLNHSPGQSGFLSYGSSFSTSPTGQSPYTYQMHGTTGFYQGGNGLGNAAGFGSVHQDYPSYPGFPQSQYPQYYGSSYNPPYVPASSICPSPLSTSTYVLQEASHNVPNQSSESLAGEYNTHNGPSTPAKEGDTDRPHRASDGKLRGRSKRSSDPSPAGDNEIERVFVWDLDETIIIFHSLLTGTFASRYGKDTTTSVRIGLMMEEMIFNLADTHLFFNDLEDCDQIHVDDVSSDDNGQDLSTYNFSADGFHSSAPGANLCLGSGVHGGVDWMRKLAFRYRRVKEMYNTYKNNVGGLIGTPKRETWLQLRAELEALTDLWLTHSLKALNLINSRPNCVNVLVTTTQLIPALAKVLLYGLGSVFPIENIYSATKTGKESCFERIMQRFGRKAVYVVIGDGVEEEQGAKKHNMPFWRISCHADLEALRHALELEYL
# Assay: qHTS for Inhibitors of the Phosphatase Activity of Eya2: Confirmatory Assay for Cherry-picked Compounds; note: nearly all actives have a fitted effect of over 65% in size
# Settings: purified EYA2 phosphatase activity, qHTS confirmation; series mostly up to 46.1 µM
# Description: The Eya protein family is an essential co-activator of the Six1 transcription factor. Six1 is a developmental gene that is abnormally re-expressed in a large percentage of breast cancers. This over-expression plays a causal role in the initiation and metastatic development of breast cancers. The Eya family of protein is also found to contain a unique HAD phosphatase domain with protein tyrosine phosphatase activity which can potentially play a role in Six1-mediated breast tumorigenesis. Recently, Eya2 is found to dephosphorylate the histone variant H2AX and direct cells towards DNA repair instead of apoptosis in the event of DNA damage.
# A 1536 well format, fluorescence based qHTS assay was developed and used to target the phosphatase activity of Eya2 (AID 488837). Inhibitors found against Eya2 could serve as potential therapeutic tools to inhibit Six1-mediated breast tumorigenesis and to increase the efficiency of radiation and certain chemo therapy. This assay assessed the activity of the primary screen cherry-picked compounds against Eya2. Inhibition is the desired outcome for this assay.
# NIH Chemical Genomics Center [NCGC]
# NIH Molecular Libraries Probe Centers Network [MLPCN]
# Assay Submitter (PI): Rui Zhao, University of Colorado Denver
# Eya2 enzyme and 3-O-methyl-fluorescein phosphate (OMFP) substrate working solutions were reconstituted in the buffer reagent consist of 50 mM HEPES pH 7.5, 50 mM NaCl, […], 0.05% BSA and 1 mM DTT. One and a half microliter of 0.2 uM Eya2 working solution was dispensed in a 1536 well Greiner plate (black, medium bind). Twenty-three nanoliter of test compounds and control compound EGTA was transferred to the assay plate using the Kalypsys robotic system equipped with a 1536 pin head. The plate was incubated at room temperature for 10 minutes. One and a half microliter of the 50 uM the OMFP substrate was then dispensed to the assay plate and incubated at room temperature for additional 10 min. The fluorescence signal was read using the PerkinElmer ViewLux plate reader using a 485 nm excitation and 525 nm emission filters. The data was normalized to the positive control for maximum inhibition and DMSO treated wells as negative control.
# Potency is the fitted concentration of half-maximal effect.
row,SMILES,Potency
1,CC(C)c1cccc(-c2ccc3c(c2)S(=O)(=O)c2cccc(C(=O)O)c2C3=O)c1,21.3 µM (active)
2,Cc1ccc(Nc2nc(-c3cccnc3)nc3ccccc23)cc1,inactive
3,Cc1cccc(NC2=C(NCCO)C(=O)c3ccccc3C2=O)c1,16.9 µM (active)
4,COc1cc(NC(=O)CSc2ccc(-c3ccccn3)nn2)cc(OC)c1,2.13 µM (active)
5,CC(=O)Oc1ccc(C(=O)OCC(=O)c2c(N)n(C)c(=O)n(C)c2=O)cc1OC(C)=O,4.78 µM (active)
6,CCN(Cc1cccc(S(=O)(=O)O)c1)c1ccc(C(=C2C=CC(=[N+](CC)Cc3cccc(S(=O)(=O)O)c3)C=C2)c2ccccc2S(=O)(=O)[O-])cc1,9.53 µM (active)
7,CC(=O)Nc1ccc(S(=O)(=O)O)c2cc(S(=O)(=O)O)c(N=Nc3ccc(N=Nc4ccc(S(=O)(=O)O)cc4)c4ccc(S(=O)(=O)O)cc34)c(O)c12,1.51 µM (active)
8,Cc1ccc(Nc2c(-c3ccccn3)nc3ccc(C)cn23)cc1,4.26 µM (active)
9,COc1ccccc1NC(=O)c1ccc(NC(=O)Cc2n[nH]c(=O)c3ccccc23)cc1,inactive
10,O=[S+]([O-])([O-])c1ccc2c(c1)cc([S+](=O)([O-])[O-])c1nn(-c3ccc(/C=C/c4ccc(-n5nc6c([S+](=O)([O-])[O-])cc7cc([S+](=O)([O-])[O-])ccc7c6n5)cc4[S+](=O)([O-])[O-])c([S+](=O)([O-])[O-])c3)nc12,6.75 µM (active)
11,Nc1n[nH]c2cc(=O)n(-c3ccc(Cl)cc3)nc12,inactive
12,FC(F)(F)c1ccc(CN2C[C@@H]3C(c4ccc(Cl)nc4)C4(c5cccnc5)CC3(C4)[C@H]2c2ccccc2)cc1 (some centres not stated),inactive
13,COc1ccc(-c2c(N)cnc(C(=O)O)c2C)c(OCc2ccccc2)c1OC,19 µM (active)
14,CN=c1scc(C)n1/N=C/c1ccc2c(c1)OCO2,inactive
15,NC(=O)c1nc(C(=O)N2CCCCC2)c2ccccc2n1,inactive
16,COC(=O)c1ccc(CSc2ccc3nnc(-c4ccccn4)n3n2)o1,16.9 µM (active)
17,CN1/C(=C\C=C2/SC(=S)NC2=O)C(C)(C)c2ccccc21,15.1 µM (active)
18,Cc1cc(C)c2nc(SCC(=O)N(C)C3CCS(=O)(=O)C3)cc(C)c2c1 (configuration not stated),inactive
19,CN1C=C/C(=C\c2cc[n+](C)c3ccccc23)c2ccccc21,16.9 µM (active)
20,CC(=O)Nc1ccc2nc(C3CC3)n(Cc3ccc(Cl)cc3)c(=O)c2c1,inactive
21,O=C(c1ccc2c(=O)n3c(nc2c1)CCCCC3)N1CCN(c2cccc(Cl)c2)CC1,16.9 µM (active)

row,SMILES,Potency
1,O=C1c2ccccc2C(=O)c2c(Nc3ccc(CCO)cc3)ccc(O)c21,6.01 µM (active)
2,Cc1ccc(O)c(C(=O)c2cnc3c(c2)c(-c2ccc(F)cc2)c(C#N)c(=O)n3C)c1,inactive
3,O=C(CSc1nc(-c2ccccc2)nc2c1Cc1ccccc1O2)Nc1ccc(C(=O)O)cc1,7.57 µM (active)
4,Cc1ccc(C(=O)Oc2ccc(N3C(=O)CCC3=O)c(C)c2)cc1,2.69 µM (active)
5,CC(=O)Nc1cc(=O)c2cccnc2[nH]1,15.1 µM (active)
6,COC1=C(Nc2ccc(OC)cc2)C(=O)c2ccccc2C1=O,6.01 µM (active)
7,c1ccc2c(c1)nc(Nc1ccc(N3CCCCC3)cc1)c1nncn12,16.9 µM (active)
8,O=C(Cn1c(C(=O)N2CCc3ccccc3C2)cc2sccc21)c1ccccc1,inactive
9,O=C1c2cccc(Sc3ccccc3)c2C(=O)c2c(Sc3ccccc3)cccc21,3.38 µM (active)
10,COc1ccc(NC(=O)CSc2ccc(-c3ccccn3)nn2)cc1OC,3.79 µM (active)
11,CNc1ccc(C=C2c3ccccc3-c3ccccc32)cc1,12 µM (active)
12,C/C=C/c1ccc(OCCSc2nc(C)cc(=O)[nH]2)c(OC)c1,13.5 µM (active)
13,CC1CCCCC1Nc1nc2ccc(Cl)cc2n2cnnc12 (configuration not stated),inactive
14,CCC(C)Nc1nc(-c2ccccn2)nc2ccccc12 (configuration not stated),8.49 µM (active)
15,N#C/C(=C\c1ccc(OC(=O)c2ccc(Br)s2)cc1)c1nc2ccccc2[nH]1,inactive
16,CC1(C)CC(=O)C(C2C3=C(CC(C)(C)CC3=O)Oc3c(Br)cc(Br)cc32)=C(O)C1 (configuration not stated),3.79 µM (active)
17,O=S(=O)(Nc1cccc2cccnc12)c1ccccc1Br,16.9 µM (active)
18,O=C(Cn1ccc(=O)[nH]c1=O)Nc1nccs1,inactive
19,Cc1nn(C)c(Cl)c1CN1CCCC(CO)(Cc2cccc(Cl)c2)C1 (configuration not stated),inactive
20,Cc1cc(NC(=O)c2cccc(N3C(=O)CCC3=O)c2)no1,inactive
21,CCOc1ccc2c(c1)-c1c(ssc1=S)C(C)(C)N2C(=O)CSC1=NCCS1,16.9 µM (active)

row,SMILES,Potency
1,CC(=O)Oc1ccccc1C(=O)Oc1ccc(/C=N/n2cnnc2)cc1,16.9 µM (active)
2,c1ccc(-c2ccc(C3=Nn4c(nnc4-c4cc(-c5ccccc5)n[nH]4)SC3)cc2)cc1,inactive
3,CCOC(=O)C1CCN(C2=C(NS(=O)(=O)c3ccc(Br)cc3)C(=O)c3ccccc3C2=O)CC1,3.79 µM (active)
4,COc1ccc(CNC(=O)c2sc(=O)n(Cc3cc(Cl)ccc3OC)c2C)cc1,inactive
5,O=c1cc2c(=O)oc3cc(O)c(O)oc3c2c(O)c1O,1.2 µM (active)
6,O=C(Nc1nc2ccc(F)cc2s1)C1=NN(c2ccccc2)C(=O)CC1,inactive
7,CC(=O)Nc1ccc(OC(=O)c2cc3cc(Br)ccc3oc2=O)cc1,7.57 µM (active)
8,O=[N+]([O-])c1ccccc1/C=C\C=N\N1CCN(c2ccccc2)CC1,9.53 µM (active)
9,O=S(=O)(O)c1ccc(O)c2cc(Nc3ccccc3)ccc12,7.57 µM (active)
10,COc1ccccc1N1CCN(/N=C/C=C\c2ccccc2[N+](=O)[O-])CC1,15.1 µM (active)
11,CC1CCCN(c2ccc3nc4ccccc4c(=O)n3n2)C1 (configuration not stated),13.5 µM (active)
12,C[C@](N)(Cc1ccc(O)c(O)c1)C(=O)O,inactive
13,Cc1cc(C)c(OCCCCN(C)Cc2ccccc2)c(C)c1,inactive
14,Cc1c(CC(=O)NCCCC(=O)O)c(=O)oc2cc3occ(-c4ccccc4)c3cc12,19 µM (active)
15,Cc1nnc2sc(SCC(=O)Nc3ccc(Br)cc3)nn2c1=O,4.78 µM (active)
16,Cc1ccccc1NC(=O)CSc1ccc(-c2ccccn2)nn1,4.26 µM (active)
17,CCOC(=O)c1ncccc1NC(=O)CC(=O)Nc1cccnc1C(=O)OCC,3.79 µM (active)
18,CCOC(=O)C1=C(N)Oc2c(oc(CO)cc2=O)C1c1ccc(Cl)cc1 (configuration not stated),inactive
19,COc1ccc(Nc2nc(-c3c(C)nc4ncccn34)cs2)cc1,3.38 µM (active)
20,COc1ccc(N2CCN(Cc3ccc(Br)s3)CC2)cc1,10.7 µM (active)
